Screening results (PubChem)
This is a sample that favours compounds with a hit; in the whole collection about 3.8% have one here.
PrP UTR inh = inhibition of PrP 5' UTR reporter expression | cell-based PrP 5' UTR mRNA reporter, plate reader | inhibition, % (concentration not given with the values) | actives 0.35% (n = 340,000) | AID 488862; in the data active = inhibition above about 52%
Yp Topo-I inh = Y. pestis Topo-I inhibition via cleavage products. Y. pestis Topo-I cleavage product accumulation, plate reader. activity, % at 10 µM. actives 0.064% (n = 360,000); in the data active = activity above about 50%, passing the limit was not always enough
Mtb FBA inh = inhibits M. tuberculosis FBA enzyme; purified M. tuberculosis FBA, fluorescence read-out; inhibition, % at 1 µM; actives 2.3% (n = 360,000); AID 588726; in the data active = inhibition above about 27%
Target sequence (P9WQA3 whole entry, looked up): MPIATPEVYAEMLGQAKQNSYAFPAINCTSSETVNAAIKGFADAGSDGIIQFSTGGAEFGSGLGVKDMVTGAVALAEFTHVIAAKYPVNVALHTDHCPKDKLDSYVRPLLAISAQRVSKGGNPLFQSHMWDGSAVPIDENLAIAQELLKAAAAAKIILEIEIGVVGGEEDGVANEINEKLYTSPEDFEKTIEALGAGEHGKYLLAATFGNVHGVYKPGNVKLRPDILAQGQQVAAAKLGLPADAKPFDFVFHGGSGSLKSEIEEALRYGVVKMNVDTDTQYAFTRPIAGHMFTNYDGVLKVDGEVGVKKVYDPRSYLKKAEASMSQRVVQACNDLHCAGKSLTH
GDH-TPI counter = GDH-TPI coupled enzyme inhibition counter-screen; GDH-TPI coupled enzyme counterscreen, NADH absorbance; inhibition, % at 4.8 µM; actives 1.2% (n = 360,000); AID 588335; in the data active = inhibition above about 30%
PrPC TRFRET = inhibitors of human cell surface prion protein PrPC | P04156 | TR-FRET read-out | inhibition, % at 13.8 µM | actives 0.43% (n = 370,000); in the data active = inhibition above about 24%
Mtb hypoxia rep = Mtb hypoxia fluorescent reporter inhibition; actives 0.1% (n = 300,000); M. tuberculosis hypoxia-regulated fluorescent reporter, fluorescence; fluorescence inhibition, % (test concentration not listed); in the data active = fluorescence inhibition mostly above about 23%, no sharp cut-off; inactive = mostly below about 17%
Each line names hits and unclear results; the compound was inactive in the other large screens.

CCOC(=O)c1[nH]c2ccc(OC)cc2c1NC(=O)c1cccc(OC)c1	none
COc1ccccc1-c1c(C(F)(F)F)oc2c(CN(C)C)c(O)ccc2c1=O	none
COC(=O)Cc1c(C)c2ccc(OCC(=O)N(C)C)cc2oc1=O	Mtb FBA inh 138.5
CCOC(=O)N1CCN(c2c(-c3ccc(C)cc3)c(=O)c2=O)CC1	GDH-TPI counter 34
CCCCCCOc1ccc(C=NNC(=O)C2CC2)cc1	none (no result: PrP UTR inh, Yp Topo-I inh, Mtb FBA inh, GDH-TPI counter, PrPC TRFRET)
CCOC(=O)N1CCN(C(=O)c2cc3c(=O)n4cccc(C)c4nc3s2)CC1	none
CC(=O)Nc1oc(-c2cccc3ccccc23)nc1C#N	Mtb FBA inh 164
CCN1CCN(S(=O)(=O)c2cc(OCC(=O)NC3CCCCC3)c(C)cc2Cl)CC1	GDH-TPI counter 52.2
O=C(Cn1c2ccccc2c(=O)c2ccccc21)Nc1ccccc1F	Mtb FBA inh 150
Cc1cc(C(=O)N/N=C/C=C/c2ccccc2)n[nH]1	GDH-TPI counter 61 (no result: Mtb hypoxia rep)
CN(C)CCNC(=O)c1cc2sc3ccccc3c2s1	none
CCN1C(=O)C2C(c3ccc(C)cc3)N3C(=O)N(c4cccc(Br)c4)C(=O)[C@@]3(CC(C)C)C2C1=O (stereo partly drawn)	none (no result: PrP UTR inh, Yp Topo-I inh, Mtb FBA inh, GDH-TPI counter, PrPC TRFRET)
CCOC(=O)CSc1ccc(-c2nc3cc(C)c(C)cc3[nH]2)cn1	none
CC1NCCc2cc(O)c(O)cc21 (stereo not drawn)	none (no result: PrP UTR inh, Yp Topo-I inh, Mtb FBA inh, GDH-TPI counter, PrPC TRFRET)
C=CCC(CC(=O)NC(CO)Cc1ccccc1)C(=O)NC(C)COC(=O)C(CC=C)CC(=O)OC(C)(C)C (stereo not drawn)	none (no result: PrP UTR inh, Yp Topo-I inh, Mtb FBA inh, GDH-TPI counter, PrPC TRFRET)
CC(=O)N1N=C(c2ccc(C)cc2)CC1c1ccco1 (stereo not drawn)	none
CSc1nc(=S)c2[nH]c(=S)[nH]c2[nH]1	GDH-TPI counter 33
Cc1ccn2c(C(=O)N/N=C/c3ccc(Cl)cc3)c(C)nc2c1	none (no result: Mtb hypoxia rep)
CCN(C(=O)CN1C(=O)S/C(=C\c2ccc(Cl)cc2)C1=O)C1CCS(=O)(=O)C1 (stereo not drawn)	GDH-TPI counter 34
CC1(C)CC(=O)CC(=NNC(=O)C2C3CCCCC32)C1 (stereo not drawn)	none (no result: PrP UTR inh, Yp Topo-I inh, Mtb FBA inh, GDH-TPI counter, PrPC TRFRET)
Clc1ccccc1/C=C/C=N/Nc1nc(N2CCOCC2)nc(N2CCOCC2)n1	GDH-TPI counter 40.2 (no result: Mtb hypoxia rep)
N=C1C(c2nc3ccccc3c(=O)[nH]2)=C(O)CN1CCO	none (no result: Mtb hypoxia rep)
CCC(=NNC(=O)c1ccc(Br)cc1)c1ccc(OCCN2CCOCC2)cc1	none (no result: PrP UTR inh, Yp Topo-I inh, Mtb FBA inh, GDH-TPI counter, PrPC TRFRET)
CC1CN(C(C)CO)C(=O)c2cccc(NC(=O)Cc3ccccc3)c2OC1CN(C)Cc1ccccc1 (stereo not drawn)	none (no result: PrP UTR inh, Yp Topo-I inh, Mtb FBA inh, GDH-TPI counter, PrPC TRFRET)
CCCCN(C)Cc1c(O)ccc2c(=O)c(-c3ccccc3OC)coc12	Mtb FBA inh 163, GDH-TPI counter 41
CC(=O)OCC(=O)[C@@]1(O)CCC2C3CCC4=CC(=O)C=C[C@]4(C)C3C(O)C[C@@]21C (stereo partly drawn)	none (no result: PrP UTR inh, Yp Topo-I inh, Mtb FBA inh, GDH-TPI counter, PrPC TRFRET)
Cc1ccc2c(c1)sc(=NC(=O)C1CC1)n2C	none
O=c1[nH]cccc1-c1nc2ccccc2[nH]1	Mtb FBA inh active, GDH-TPI counter 42 (no result: PrP UTR inh)
O=C(O)c1ccc(-c2nc3ccccc3[nH]2)cc1	Mtb FBA inh active (no result: Mtb hypoxia rep)
COC(=O)Cc1c(C)c2ccc(OCc3nn[nH]n3)c(C)c2oc1=O	Mtb FBA inh 159.9
CC(NC(=O)OC(C)(C)C)C(=O)Oc1cc2oc(=O)cc(-c3ccccc3)c2cc1Cl (stereo not drawn)	Mtb FBA inh 43 (no result: PrPC TRFRET, Mtb hypoxia rep)
CCOCC(=O)Nc1cc(-c2cn3cccnc3n2)ccc1C	Mtb FBA inh active (no result: PrPC TRFRET)
O=c1[nH]c2ccccc2nc1C=Cc1ccc(Cl)cc1	none (no result: PrP UTR inh, Yp Topo-I inh, Mtb FBA inh, GDH-TPI counter, PrPC TRFRET)
O=C(O)c1ccccc1NC(=O)C1CCCO1 (stereo not drawn)	none
COC(=O)/C(C#N)=C/c1c(Oc2cccc(C)c2)nc2ccccn2c1=O	none
N#Cc1nc(-c2cccc3ccccc23)oc1NCCN1CCOCC1	Mtb FBA inh 122, GDH-TPI counter 33 (no result: PrPC TRFRET)
Fc1ccc(-c2nc3ccccc3[nH]2)cc1	none
CN1CCN(C(=O)C2=CC(c3csc4ccccc34)CC(OCc3ccc(CO)cc3)O2)CC1 (stereo not drawn)	none (no result: PrP UTR inh, Yp Topo-I inh, Mtb FBA inh, GDH-TPI counter, PrPC TRFRET)
[N-]=[N+]=NCC(c1ccccc1)N1CCN(Cc2ccccc2)CCC1=O (stereo not drawn)	none (no result: PrP UTR inh, Yp Topo-I inh, Mtb FBA inh, GDH-TPI counter, PrPC TRFRET)
NC(=O)C(=NOC(=O)c1ccco1)c1nc(-c2ccc(Br)cc2)cs1	none (no result: PrP UTR inh, Yp Topo-I inh, Mtb FBA inh, GDH-TPI counter, PrPC TRFRET)
